Sampled rows, rich in hits. Any-hit rate of the full collection: about 8.9%.
DRD3 agonist: activates the human D3 dopamine receptor; 410,000 compounds, 0.58% hits; max activation, %; D3R DiscoveRx beta-arrestin cells, luminescence, 90 min; in the data active = max activation above about 30%
Target sequence (P35462 whole entry, looked up): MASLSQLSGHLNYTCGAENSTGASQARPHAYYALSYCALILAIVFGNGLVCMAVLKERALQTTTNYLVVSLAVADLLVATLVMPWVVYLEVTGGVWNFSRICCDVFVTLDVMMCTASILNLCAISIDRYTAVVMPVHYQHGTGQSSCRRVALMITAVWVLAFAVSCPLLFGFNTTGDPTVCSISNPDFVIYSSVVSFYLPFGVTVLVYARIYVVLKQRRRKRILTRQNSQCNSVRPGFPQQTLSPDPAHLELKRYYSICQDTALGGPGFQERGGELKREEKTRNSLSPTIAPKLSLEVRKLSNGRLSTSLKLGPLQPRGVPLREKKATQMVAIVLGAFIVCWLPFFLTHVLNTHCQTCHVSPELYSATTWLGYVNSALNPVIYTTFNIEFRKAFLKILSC
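Agonist-mode cell screen: cells plated at 1500/well and incubated overnight at 37 °C, then exposed to library compounds for 90 min at 37 °C. Detection reagent was added for 30–60 min at room temperature, and luminescence was read.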
MCF10A rereplic: inducers of DNA re-replication in MCF 10A breast cells. Potency, µM (series often up to 46.1 µM), most hits filed as activators. MCF 10A DNA re-replication, Hoechst nuclear intensity, 48 h. 350,000 compounds, 2.9% hits; note: nearly all actives have a fitted effect of over 50% in size
KB-V1 cytotox: kills drug-selected multidrug resistant KB-V1 cells. AID 1347076. Potency, µM (doses to about 46.1 µM), most hits filed as cytotoxic. KB-V1 MDR cells viability, CellTiter-Glo, 72 h. 400,000 compounds, 3.4% hits; note: nearly all actives have a fitted effect of over 60% in size
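Potencies derive from concentration-effect curves fitted to normalized luminescence (CellTiter-Glo) of KB-V1 cells treated for 72 h at 37 degrees C in phenol-red-free DMEM containing 10% FBS.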
D3 antag: D3 dopamine receptor (human) antagonism; P35462; D3R cells, DiscoveRx beta-arrestin luminescence, antagonist mode; stronger effect = lower value; max response, negative = inhibition, %; 360,000 compounds, 2.5% hits; in the data active = max response below about -50%; inconclusive = no clear call, values can overlap the other calls
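Cells expressing the human receptor were seeded at 1500 cells/well, incubated overnight at 37 degrees C in 5% CO2, then exposed to library compounds with dopamine controls for 90 minutes at 37 degrees C before luminescent detection.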
KB-3-1 cytotox: kills parental KB-3-1 adenocarcinoma cells; KB-3-1 viability, CellTiter-Glo ATP luminescence, 72 h; Potency, µM (titrated, usually from 46.1 µM), hits mostly cytotoxic; 400,000 compounds, 1.4% hits; note: nearly all actives have a fitted effect of over 60% in size
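Using CellTiter-Glo luminescence, growth of non-resistant KB-3-1 adenocarcinoma cells is assessed 72 h after pin-tool compound addition at 37 °C. Normalized responses across the concentration series yield fitted curves.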
SW480 rereplic: induces DNA re-replication in SW480 colon adenocarcinoma cells; 340,000 compounds, 1.8% hits; SW480 DNA re-replication, Hoechst DNA content imaging, 48 h; Potency, µM (series often up to 46.1 µM), usual class: activators; note: nearly all actives have a fitted effect of over 55% in size
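Image-based read-out: total Hoechst fluorescence of nuclei (405 nm excitation, 500-530 nm emission), with hits raising the fraction of high-intensity nuclei. SW480 colon cells incubated 48 hr with compounds at 37 C.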
Hits are given with their value; i = inactive; ? = inconclusive; nt = no result shown; ! = repeats disagree; [ ] = remark or other dose. Unless noted, calls come from the whole dose curve; as a rule, active = well fitted curve in the direction sought with a large enough effect; inconclusive = small, poorly fitted or top-dose-only effect, or another doubt; inactive = no such curve, though single readings can be large; an effect the other way counts as inactive or inconclusive.

SMILES	DRD3 agonist	MCF10A rereplic	KB-V1 cytotox	D3 antag	KB-3-1 cytotox	SW480 rereplic
O=C(CCc1nc2ccccc2[nH]1)Nc1ccc(F)cc1	i	i	11.6µM	i	i	i
COc1cccc(C(NC(C)=O)c2nc(-c3cccc4cccnc34)cs2)c1 (stereo unspecified)	57	nt	i	i	i	nt
O=c1c2ccccc2sc2nc(CCl)nn12	i	?	?	i	6.5µM	i
Cc1cc(C)cc(NC(=O)[C@H](NC(=O)[C@@H]2Cc3ccccc3CN2)c2ccccc2)c1	i	i	i	-108	i	i
Cc1ccc(Nc2ncc(C(=O)N3CCN(c4ccc(F)cc4)CC3)c3ccccc23)cc1Cl	i	nt	i	nt	i	nt
O=C(/C=C/c1ccncc1)c1ccc2c(c1)OCCO2	i	?	?	-54	23µM	?
COc1cccc(C2C(C(=O)c3cccs3)=C(O)C(=O)N2c2cc(C)on2)c1 (stereo unspecified)	i	i	i	-55	?	i
CC(C)=N/N=C1/NC(=O)C(c2ccc(Cl)cc2)S1 (stereo unspecified)	i	i	i	-96	i	i
COc1ccc(CN2CC[C@H]3C=CC[C@@H](C(=O)NC4CCCCC4)[C@H]3C2=O)cc1OC	nt	nt	i	nt	i	nt
COc1ccc(OC)c(NC(=O)CSC2=Nc3ccccc3C3=NC(CCC(=O)NCCc4ccccc4)C(=O)N23)c1 (stereo unspecified)	i	nt	i	nt	?	nt
CN1CCC2(CC1)N=C(c1ccc(F)cc1)C(=S)N2C(=O)c1ccc(C(C)(C)C)cc1	i	8.2µM	?	i	?	i
CCOC(=O)C1(Cc2ccccc2)CCN(Cc2ccc(C3CCCCO3)s2)CC1 (stereo unspecified)	i	16µM	?	i	i	i
COc1cc(CN2CCc3ccccc3C2)ccc1O	i	?	13µM	-90.2	2.91µM	?
Cc1ccc(NC(N)=S)cc1	i	i	?	i	i	i
COc1ccc(Cl)cc1NC(=O)c1nnn(CC(=O)Nc2ccc3c(c2)OCO3)c1N	i	i	?	i	i	i
COc1cc(NC(=O)NCCN2CCN(c3ccccc3)CC2)cc(OC)c1OC	i	i	i	i	i	i
COc1cc(NS(=O)(=O)c2ccc(NC(=O)C(C)Oc3ccc(Cl)cc3Cl)cc2)nc(OC)n1 (stereo unspecified)	i	nt	i	nt	i	nt
O=c1c2cc(N3CCOCC3)ccc2[nH]c(=S)n1CCCN1CCCC1	i	i	?	-73	i	i
CC(C)c1ccc(Nc2ncnc3c2c(-c2ccccc2)cn3-c2ccccc2)cc1	i	nt	nt	nt	nt	nt
COc1ccc(/C=N/NC(=O)COc2ccccc2-c2ccccc2)cc1	i	0.82µM	0.82µM	i	1.16µM	0.92µM
Cc1nn(Cc2ccc(C(=O)Nc3ccccc3C(F)(F)F)o2)c(C)c1Br	i	?	i	i	?	i
Cc1ccc(C)c(Nc2cc(C)nc(-c3ccccc3O)n2)c1	i	?	i	i	2.6µM	?
Cc1ccccc1CN(c1ccc(C(=O)Nc2ccccc2C(=O)NCc2ccco2)cc1)S(C)(=O)=O	i	i	8.2µM	i	i	i
O=C(NNC(=S)Nc1ccc(F)cc1)c1ccccc1OC(F)F	i	i	?	i	i	i
O=C(O)CCc1c2ccc(=O)c(O)c-2oc2c(O)c(O)ccc12	nt	nt	i	nt	i	nt
SMILES	DRD3 agonist	MCF10A rereplic	KB-V1 cytotox	D3 antag	KB-3-1 cytotox	SW480 rereplic
O=c1[nH]c2cc3c(cc2cc1CN(Cc1cccnc1)Cc1nnnn1Cc1ccco1)OCCO3	i	i	i	i	i	i
COc1ccc(/C=C/C(=O)c2ccc(O)cc2)cc1CN1CCOCC1	i	?	?	i	16µM	?
COc1cccc(N2C(=O)CSC23C(=O)N(Cc2ccccc2)c2ccccc23)c1 (stereo unspecified)	i	nt	?	nt	i	nt
CCN(Cc1cnn(C)c1)Cc1nc(Cc2ccccc2Cl)no1	42	i	i	i	i	i
CCOC(=O)c1cc(S(=O)(=O)N2CCN(c3ccc(C)cc3C)CC2)[nH]n1	i	nt	i	nt	i	nt
CCn1c(=O)c(C(=O)NCCc2ccccc2)c(O)c2ccccc21	i	?	?	i	i	i
CCCCCCC(=O)NNC(=O)c1c(O)c2ccccc2n(CC)c1=O	i	i	?	i	i	i
O=C(c1ccccc1-c1nc(-c2ccccc2)no1)N1CCOCC1	i	i	12µM	i	i	i

Screening data: PubChem, National Center for Advancing Translational Sciences (NCATS)
